An excerpt weighted towards active compounds, which were near 10% of everything screened.
FLuc inh-1 – blocks purified firefly luciferase enzyme activity. AID 1347043. actives 2.5% (n = 76,000). P08659. Potency, µM (highest dose often 115 µM), usual class: inhibitors. purified P. pyralis luciferase, luminescence, biochemical; further: on the % scale 0 is the no-effect control and ±100 the full control effect; nearly all actives have a fitted effect of over 65% in size
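FLuc 10nM, D-luciferin 10uM, ATP 10uM, Mg acetate 10mM, Tris acetate pH 7.5, Tween/BSA; cpd qHTS; enzyme added last; CCD luminescence.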
HEK293 tox – HEK 293 cell cytotoxicity; actives 6.6% (n = 94,000); HEK 293 viability, ATP luminescence (CellTiter-Glo), 48-72 h; Potency, µM (doses to about 115 µM), for the others: top-dose activity change, negative = cytotoxicity, usual class: inhibitors; AID 1345083; further: on the % scale 0 is the no-effect control and ±100 the full control effect; nearly all actives have a fitted effect of over 60% in size
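Pintool-delivered compounds were incubated with HEK 293 cells (250 cells/well) at 37 degree Celsius for 48 or 72 hr. ATP-dependent luminescence (CellTiter-Glo) then reported remaining viable cells.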
3T3 cytotox – NIH 3T3 cell cytotoxicity; actives 4.3% (n = 94,000); NIH 3T3 viability, CellTiter-Glo ATP luminescence, 48-72 h; Potency, µM (doses to about 96.7 µM), without a hit: at the highest dose activity change, negative = cytotoxicity, usual class: inhibitors; further: on the % scale 0 is the no-effect control and ±100 the full control effect; nearly all actives have a fitted effect of over 55% in size
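Mouse fibroblast NIH 3T3 cells, 400 per well, received compound via pintool and were incubated for 48 or 72 hr prior to CellTiter-Glo ATP luminescence measurement.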
GPT2 inhibitor – blocks human glutamate pyruvate transaminase 2. Q8TD30. Recombinant GPT2, coupled pyruvate oxidase/HRP Amplex Red fluorescence. Potency, µM (doses to about 57.7 µM), without a hit: at the highest dose activity change, negative = inhibition, most hits filed as inhibitors. actives 0.25% (n = 100,000); further: on the % scale 0 is the no-effect control and ±100 the full control effect; nearly all actives have a fitted effect of over 60% in size
Target sequence (Q8TD30 whole entry, looked up): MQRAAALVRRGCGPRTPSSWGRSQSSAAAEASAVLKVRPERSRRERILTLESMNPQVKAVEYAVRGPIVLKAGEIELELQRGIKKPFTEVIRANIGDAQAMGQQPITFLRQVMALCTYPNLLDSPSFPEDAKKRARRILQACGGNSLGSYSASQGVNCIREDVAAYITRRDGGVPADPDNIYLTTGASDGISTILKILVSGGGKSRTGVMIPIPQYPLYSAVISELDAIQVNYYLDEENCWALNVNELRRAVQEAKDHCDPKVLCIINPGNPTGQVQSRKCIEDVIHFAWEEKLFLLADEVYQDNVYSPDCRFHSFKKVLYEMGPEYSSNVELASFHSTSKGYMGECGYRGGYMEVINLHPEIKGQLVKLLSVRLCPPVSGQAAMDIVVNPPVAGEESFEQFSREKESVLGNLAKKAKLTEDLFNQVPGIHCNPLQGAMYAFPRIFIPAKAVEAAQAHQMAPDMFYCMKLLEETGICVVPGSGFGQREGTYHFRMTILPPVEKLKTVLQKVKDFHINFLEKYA
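Fluorescence read-out: pyruvate from GPT2 turnover coupled to pyruvate oxidase, HRP and Amplex Red (0.2mM ThPP, 0.2U/mL PO and HRP, 50uM Amplex final). Substrates 250uM a-KG, 2mM L-alanine; enzyme 10ng/uL; 30 min RT.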
NPR1 antag – human Npr1 receptor antagonism | P16066 | HEK293 hNpr1 GloSensor cGMP, ANP-stimulated luminescence | Potency, µM (series often up to 46.3 µM), without a hit: at the highest dose activity change, negative = inhibition, hits mostly inhibitors | actives 1.6% (n = 76,000) | AID 1347048; calls by dose curve; further: on the % scale 0 is the no-effect control and ±100 the full control effect; nearly all actives have a fitted effect of over 60% in size
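HEK293 cells stably expressing human Npr1 and cGMP GloSensor pGS-40F, loaded 2 h with 2% GloSensor reagent, given compound 30 min at room temperature. Luminescence read before and 20 min after 0.1 nM hNppA.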
FLuc SDR no ATP – stabilizes firefly luciferase without ATP; shares compounds with FLuc inh-1; Purified FLuc-C-HiBiT, Nano-Glo HiBiT luminescence, no ATP; Potency, µM (doses to about 32.7 µM), inactives show at the highest dose activation (signal gain), actives largely listed as activators; actives 7.8% (n = 1,300); AID 1963318; further: nearly all actives have a fitted effect of over 55% in size
FLuc SDR ATP – firefly luciferase binding stabilization, ATP added | purified FLuc-C-HiBiT + ATP, HiBiT complementation luminescence | shares compounds with FLuc inh-1 | actives 8.7% (n = 1,300) | Potency, µM (doses to about 32.7 µM), without a hit: top-dose activation (gain of signal), hits mostly activators;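 further: signal reports ligand binding via conformational change of the enzyme rather than luciferase catalysis; % of control where 0% means no effect; nearly all actives have a fitted effect of over 55% in size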
FLuc inh-2 – inhibitors of firefly luciferase enzymatic activity; AID 1963320; Potency, µM (highest dose often 32.7 µM), for inactives: top-dose activity change, negative = inhibition, hits mostly inhibitors; purified FLuc-C-HiBiT enzyme, luciferin luminescence; actives 42% (n = 1,300); shares compounds with FLuc inh-1; further: on the % scale 0 is the no-effect control and ±100 the full control effect; nearly all actives have a fitted effect of over 70% in size
Numbers without * were called inactive; [ ] = remark or other dose. Unless noted, the call rests on the fitted dose curve; in most records, active means well fitted curve in the direction sought with a large enough effect; inconclusive means small, poorly fitted or top-dose-only effect, or another doubt; inactive means no such curve, though single readings can be large; an effect the other way counts as inactive or inconclusive. Potency means the concentration at half of the fitted maximal effect.

`CCOc1ccc2c(n1)CCN(C(=O)Cc1ccccc1C)C2` gave FLuc inh-1 inactive, HEK293 tox inconclusive, 3T3 cytotox -11%, GPT2 inhibitor 2% and NPR1 antag 0%.
Cc1cc2c(c(-c3nc4ccccc4s3)c1)OC(CNC(=O)c1occc1C)C2 (stereo not drawn) was read as FLuc SDR no ATP 15%, FLuc SDR ATP 12% and FLuc inh-2 inconclusive.
For Nc1nccc(-c2c(-c3ccc(F)cc3)ncn2C2CCNCC2)n1 the results were FLuc SDR no ATP 15%, FLuc SDR ATP 8% and FLuc inh-2 3%.
O=C(NCc1ccccc1)c1cc2c(s1)CCN(C(=O)c1ccccc1)C2 was read as FLuc inh-1 inactive, HEK293 tox inconclusive, 3T3 cytotox inconclusive, GPT2 inhibitor -11% and NPR1 antag -1%.
`O=C(COc1ccccc1F)Nc1ccc(-c2nc3ccccc3s2)cc1` gave FLuc SDR no ATP 10%, FLuc SDR ATP 7% and FLuc inh-2 -5%.
For Cn1ncc2c(C(=O)NCC3CCCCC3)cc(C(C)(C)C)nc21 the results were HEK293 tox -17%[172 µM], 3T3 cytotox -23%[138 µM] and GPT2 inhibitor -3%[88.5 µM].
Screening CN(Cc1ccccc1)[C@H]1[C@H](O)[C@H](CO)O[C@@H]1CNCc1ccc(F)cc1 returned FLuc inh-1 inactive, HEK293 tox -15%, 3T3 cytotox -11%, GPT2 inhibitor inactive and NPR1 antag 7%.
COCCN1CCC2(C1)CN(C)c1ccc(C(=O)Nc3ccc(F)cc3)cc12 (stereo not drawn) was read as FLuc inh-1 2.8µM*, HEK293 tox 79µM*, 3T3 cytotox inconclusive, GPT2 inhibitor -28%[88.5 µM], NPR1 antag inconclusive, FLuc SDR no ATP inconclusive, FLuc SDR ATP inconclusive and FLuc inh-2 7.2µM*.
`Cc1cc(NC(=O)c2ccccc2F)ccc1-c1nc2ccccc2s1` gave FLuc SDR no ATP 18%, FLuc SDR ATP 14% and FLuc inh-2 inconclusive.
`COCc1cc(C[C@@H]2CC[C@H](O)[C@@H](CNCc3ccccc3OC)O2)no1` gave FLuc inh-1 inactive, HEK293 tox -16%[172 µM], 3T3 cytotox 3%[174 µM], GPT2 inhibitor inactive and NPR1 antag -1%[70.6 µM].
`Cc1cccc(NC(=O)N2CC(Oc3ccccc3-c3nc(-c4ccccc4)no3)C2)c1` gave FLuc inh-1 inactive, HEK293 tox -3%, 3T3 cytotox -13%, GPT2 inhibitor inactive and NPR1 antag 2%.
COc1ccc(-c2cn(C)c(=O)n3cc(CN(C)C)nc23)c(C(F)(F)F)c1 was read as FLuc inh-1 inactive, HEK293 tox inconclusive, 3T3 cytotox -27%[138 µM], GPT2 inhibitor 3%[88.5 µM] and NPR1 antag -4%[70.6 µM].
Screening O=C(NC1CCCN(c2cc(-c3ccc(F)cc3)[nH]n2)C1)c1ccc(F)cc1F (stereo not drawn) returned FLuc inh-1 inactive, HEK293 tox inconclusive, 3T3 cytotox inconclusive, GPT2 inhibitor inactive and NPR1 antag 2%.
COc1ccc(NC(=O)C2CCN(C(=O)c3ncn4c3COC(c3ccccc3)C4)CC2)cc1OC (stereo not drawn) was read as FLuc inh-1 5.6µM*, HEK293 tox 12%, 3T3 cytotox 0%, GPT2 inhibitor inactive, NPR1 antag -2%, FLuc SDR no ATP 13%, FLuc SDR ATP inconclusive and FLuc inh-2 3.5µM*.
`CN(C)C(=O)CCc1ccc2c(c1)CN(C(=O)C1CCCCC1)CCO2` gave HEK293 tox -17%, 3T3 cytotox -29% and GPT2 inhibitor -30%.
For O=C(NCc1cccc(Cl)c1)C1CCCN(c2nn3cc(-c4ccc(F)cc4)nc3s2)C1 (stereo not drawn) the results were FLuc SDR no ATP 21%, FLuc SDR ATP inconclusive and FLuc inh-2 inconclusive.
Screening CCNC(=O)N1CC(c2noc(COc3ccc(OC)cc3)n2)C1 returned FLuc inh-1 inactive, HEK293 tox 5%, 3T3 cytotox -17%, GPT2 inhibitor inactive and NPR1 antag 1%.
COCCn1c(=O)c2c(n1Cc1ccccc1)CN(Cc1ccc3c(c1)CCO3)CC2 was read as FLuc inh-1 inactive, HEK293 tox 0%[172 µM], 3T3 cytotox inconclusive, GPT2 inhibitor inactive and NPR1 antag 1%[70.6 µM].
`CC(CNC(=O)C1CCN(C(=O)c2ncn3c2COC(c2ccccc2)C3)CC1)c1ccccc1` (stereo not drawn) gave FLuc inh-1 3.5µM*, HEK293 tox -16%, 3T3 cytotox -21%, GPT2 inhibitor inactive, NPR1 antag -14%, FLuc SDR no ATP 11%, FLuc SDR ATP 1.6µM* and FLuc inh-2 2.5µM*.
O=C1CCN(C(=O)C2CCN(S(=O)(=O)c3cccs3)CC2)CCCCCCN1 was read as FLuc inh-1 inactive, HEK293 tox inactive, 3T3 cytotox -8%, GPT2 inhibitor -7% and NPR1 antag 0%.
O=C(Nc1ccccc1)N1CCc2nn(Cc3ccccc3)c(=O)n2CC1 was read as HEK293 tox -9%, 3T3 cytotox -21% and GPT2 inhibitor inactive.
Screening O=C(NCCN1CCc2ccccc2C1)c1cccc2c1CCN2C(=O)C1CC1 returned FLuc inh-1 inactive, HEK293 tox -26%, 3T3 cytotox inconclusive, GPT2 inhibitor -9% and NPR1 antag 7%.
For COc1ccc(-c2cc(N3CCCC(NC(=O)c4c[nH]c5ccccc45)C3)n[nH]2)cc1 (stereo not drawn) the results were FLuc inh-1 10µM*, HEK293 tox inconclusive, 3T3 cytotox inconclusive, GPT2 inhibitor -23%, NPR1 antag -20%, FLuc SDR no ATP 17%, FLuc SDR ATP 10% and FLuc inh-2 inconclusive.
Screening COC(=O)CNC(=O)C1CCCN1Cc1ccc(-c2cccc(OC)c2)cc1 (stereo not drawn) returned HEK293 tox inconclusive, 3T3 cytotox inconclusive and GPT2 inhibitor inactive.
Screening COc1ccc(-c2cn3nc(SCC(=O)Nc4cc(C)cc(C)c4)ccc3n2)cc1 returned FLuc SDR no ATP 15%, FLuc SDR ATP 12% and FLuc inh-2 inconclusive.
